# Shown are actives, neighbours in structure and some others; about 4.2% of the full set was active somewhere.
# S1P4 agonist = agonists of human S1P4 receptor. S1P4-expressing cell line, agonist reporter assay. activation, % at 4.98 µM. 220,000 tested, 0.35% active; in the data active = activation above about 11%
# S1P4 antagonist = human S1P4 receptor antagonism; O95977; S1P4-expressing cells, antagonist mode, reporter read-out; inhibition, % at 4.98 µM; 220,000 tested, 0.26% active; AID 1510; in the data active = inhibition above about 29%
# Hsp70 act = transcriptional activators of Hsp70 | HeLa Hsp70 promoter luciferase reporter, luminescence; scaled: vehicle 0, proteasome-inhibitor control 100% | activation, % at 10 µM | 200,000 tested, 0.04% active;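 active = activation above the mean across all tested compounds plus 3 SD, cutoff set per campaign, cut at about 5.5% in these data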
# CHOP inhibitor = CHOP inhibition in unfolded protein response. 220,000 tested, 3.8% active. inhibition, % at 10 µM. AID 2732. CHO-K1 CHOP-promoter luciferase, tunicamycin-induced, 15-18 h;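 active = compounds that reduced the stress-induced luciferase reporter signal by more than about 70% of percent inhibition, limit read from the data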
# S1P4 ag conf = confirmation of human S1P4 receptor agonists; shares compounds with S1P4 agonist; S1P4 agonist cell-based reporter assay; activation, % at 4.98 µM; 740 tested, 7% active; in the data active = activation above about 12%
# S1P1 agonist = counter-screen for S1P4 agonists: agonists of human S1P1; shares compounds with S1P4 agonist; S1P1 agonist cell-based assay, activation; activation, % at 4.98 µM; 740 tested, 4% active; AID 1563; in the data active = activation above about 21%
# Target sequence (P21453 whole entry, looked up): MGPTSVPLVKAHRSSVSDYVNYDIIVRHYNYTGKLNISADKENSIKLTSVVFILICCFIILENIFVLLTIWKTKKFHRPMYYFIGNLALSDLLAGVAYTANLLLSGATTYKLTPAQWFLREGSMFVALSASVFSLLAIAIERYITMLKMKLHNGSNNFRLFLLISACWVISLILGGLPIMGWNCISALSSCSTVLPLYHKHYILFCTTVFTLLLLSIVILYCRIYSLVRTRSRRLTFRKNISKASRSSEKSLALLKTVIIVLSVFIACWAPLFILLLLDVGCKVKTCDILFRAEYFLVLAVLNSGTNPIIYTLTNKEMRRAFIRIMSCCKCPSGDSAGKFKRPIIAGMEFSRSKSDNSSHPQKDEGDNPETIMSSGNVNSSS
# S1P4 antag cf = confirmation of human S1P4 receptor antagonists. 520 tested, 71% active. inhibition, % at 4.98 µM. AID 1524. S1P4-expressing cell line, antagonist mode, reporter read-out. shares compounds with S1P4 antagonist; in the data active = inhibition above about 30%
# S1P1 antag = human S1P1 antagonism as S1P4 antagonist counter-screen; shares compounds with S1P4 antagonist; cell-based S1P1 antagonist counterscreen, inhibition; inhibition, % at 4.98 µM; 520 tested, 37% active; in the data active = inhibition above about 40%;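 note: receptor stimulated with S1P near its EC80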
# CHOP inh conf = confirmation of CHOP induction inhibitors; shares compounds with CHOP inhibitor; 2,100 tested, 45% active; CHO-CHOP promoter luciferase reporter, tunicamycin-induced, luminescence; AID 504437; inhibition, % at 10 µM;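 active = mean of three repeat readings of reporter signal inhibition above a set limit, cut at about 70% in these data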
# Numbers stand for hits; – = inactive; · = no result given.
SMILES,S1P4 agonist,S1P4 antagonist,Hsp70 act,CHOP inhibitor,S1P4 ag conf,S1P1 agonist,S1P4 antag cf,S1P1 antag,others
O=C(Nc1nc2ccccc2[nH]1)c1cccc([N+](=O)[O-])c1,–,–,–,–,·,·,·,·,
O=C1C(Nc2ccc(O)cc2)=C/C(=N/S(=O)(=O)c2cccs2)c2ccccc21,–,86,–,108,·,·,109,94,CHOP inh conf=110
CCOC(=O)N1CCC(N2C(=O)c3ccccc3C2Nc2ccc3c(c2)OCCO3)CC1 (stereo unspecified),–,–,–,–,·,·,·,·,
Cc1cnc(NC(=O)CSc2nc3ccccc3s2)s1,–,–,–,–,·,·,·,·,
COc1ccc(NC(=O)c2ccc(Cl)nc2)cc1S(=O)(=O)N1CCCCC1,–,–,–,–,·,·,·,·,
Cc1nc([N+](=O)[O-])cn1CC(O)c1ccccc1 (stereo unspecified),–,–,·,–,·,·,·,·,
COC(=O)CCS(=O)(=O)c1nc(-c2ccccc2)cc(C(F)(F)F)n1,–,60,–,106,·,·,113,–,CHOP inh conf=–
CC(=O)/C(=N\Nc1ccccc1Cl)Sc1cccc2cccnc12,–,–,–,–,·,·,·,·,
O=C1C(Cl)=C(Nc2ccc(O)cc2)C(=O)c2ccccc21,14,90,·,–,–,–,105,65,
CN(C)c1ccc(/C=C/c2ccc3ccccc3n2)cc1,20,32,·,78,–,–,63,44,
Cc1ccccc1CS(=O)(=O)c1nnc([C@H](CC(C)C)NC(=O)OC(C)(C)C)o1,–,86,–,108,·,·,113,–,CHOP inh conf=123
O=c1c(Cl)c(Cl)cnn1Cc1ccc(F)cc1,–,60,–,–,·,·,105,–,
C=CCOC(=O)C1=C(C)NC(SCC(N)=O)=C(C#N)C1c1cccs1 (stereo unspecified),–,–,–,–,·,·,·,·,
C(=N\n1cnnc1)/c1ccc2c(c1)OCO2,–,31,–,–,·,·,–,–,
COCC(=O)OC/C(O)=C(\C#N)c1nc2ccccc2[nH]1,–,–,·,–,·,·,·,·,
O=C(Oc1ccc2c(c1)OCO2)c1cc2c(s1)CCC2,–,–,–,·,·,·,·,·,
CC(C)NC(=O)c1ccc(CNC(=O)OCC(F)(F)F)cc1,–,–,–,–,·,·,·,·,
Clc1ccc2nc(N3CCNCC3)nc(-c3ccccc3)c2c1,20,30,–,·,13,–,39,–,
O=C(CN1CCCCC1)Nc1scc2c1c(=O)oc1ccccc12,–,–,·,–,·,·,·,·,
CC(C)OC(=O)c1ccccc1C(=O)c1ccc(N)c([N+](=O)[O-])c1,–,–,–,–,·,·,·,·,
CC[C@@H](C)[C@H](NC(=O)OC(C)(C)C)c1nnc(S(=O)(=O)Cc2cc(C)ccc2C)o1,–,57,–,115,·,·,105,–,CHOP inh conf=123
CCOC(=O)c1sc(Nc2nc(OC)cc(OC)n2)nc1C,64,–,–,–,–,–,·,·,
O=C(c1cnn2c(C(F)F)cc(-c3ccccc3)nc12)N1CCN2CCCC2C1 (stereo unspecified),–,35,–,–,·,·,–,–,
CC(C)N=c1scc(-c2ccco2)n1/N=C/c1ccc(O)c(O)c1,12,–,–,100,22,55,·,·,CHOP inh conf=–
COCCCn1c(=N)c(C(=O)NC2CCCCC2)cc2c(=O)n3ccccc3nc21,13,–,–,–,–,–,·,·,
SMILES,S1P4 agonist,S1P4 antagonist,Hsp70 act,CHOP inhibitor,S1P4 ag conf,S1P1 agonist,S1P4 antag cf,S1P1 antag,others
C=C1C(=O)C=C2CN(C(=O)c3ccccc3)[C@@](Cc3ccc(F)cc3)(C(=O)OC)[C@@H]12,–,60,–,109,·,·,119,143,CHOP inh conf=128
O=C(c1cc(-c2ccc(O)cc2)on1)N1CCc2ccccc2C1,–,–,–,·,·,·,·,·,
CCOC(=O)COc1cccc2c(=O)n(CC(=O)NCc3ccc(F)cc3)ccc12,–,33,·,–,·,·,30,73,
O=C(COC(=O)c1cn(-c2ccccc2)nc1-c1cccs1)NC1CC1,34,–,–,–,–,–,·,·,
CN1CCN(C(=S)Nc2cccc(C(F)(F)F)c2)CC1,–,–,–,–,·,·,·,·,
CC(C)n1c(=N)c(C(=O)NCCc2ccccc2)cc2c(=O)n3ccccc3nc21,18,–,–,–,14,36,·,·,
CC(=O)Oc1ccc2cc(-c3nc4ccccc4n3C)c(=O)oc2c1,30,36,–,–,15,–,37,–,

# Bioassay records deposited in PubChem BioAssay by several laboratories.
